This is one part of a sample in which hits are shown more often than they occur.
Pf apPOL inh = Pf-apPOL DNA polymerase inhibition | hit rate 0.25% among 210,000 | AID 1794808 | inhibition, % at 10 µM | Recombinant Pf-apPOL, molecular beacon fluorescence, 1.5 h
mHTT CaM bind = disrupts binding of mutant huntingtin to calmodulin; P42858; AlphaScreen His-mHTT/GST-CaM binding, luminescence; inhibition, % at 15 µM; hit rate 3.6% among 190,000; AID 1671202;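 also: 0% = both proteins with DMSO and 100% = one protein alone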
An asterisk follows results filed as active. Rule as the data show it: active = inhibition above about 50%; inactive = the rest.

For CN(CC(=O)N1CCc2ccccc21)S(=O)(=O)c1ccc2[nH]c3c(c2c1)CCCC3 the results were Pf apPOL inh -2 and mHTT CaM bind 5.
Screening Cc1cccc(NC(c2ccccc2[N+](=O)[O-])c2ccc3ccc(C)nc3c2O)n1 (stereo unspecified) returned Pf apPOL inh -6 and mHTT CaM bind 75*.
`COc1ccccc1NC1=CC(=NS(=O)(=O)c2ccc(Cl)cc2)c2ccccc2C1=O` gave Pf apPOL inh 4 and mHTT CaM bind 94*.
`COCCNC(=O)c1ccc2nc(-c3ccco3)c(-c3ccco3)nc2c1` gave Pf apPOL inh 2 and mHTT CaM bind 59*.
For CCNC(=O)C1Cc2ccc(OC)cc2N2CCN(c3ccc(OC)cc3)CC12 (stereo unspecified) the results were Pf apPOL inh -3 and mHTT CaM bind 17.
Screening CCCCCCSc1nnc(-c2ccco2)c(-c2ccco2)n1 returned Pf apPOL inh 4 and mHTT CaM bind 90*.
For CCC(CC)NC(=O)c1cc(-c2ccc3c(c2)OCO3)on1 the results were Pf apPOL inh 3 and mHTT CaM bind 1.
O=C(NNC(=O)C(F)(F)Sc1ccccc1)c1ccsc1 was read as Pf apPOL inh 54*.
Screening CN1CCN(CC(O)COCC23CC4CC(CC(C4)C2)C3)CC1 (stereo unspecified) returned Pf apPOL inh 1 and mHTT CaM bind 1.
Screening CCOc1ccc2c(c1)OC(=Cc1cccc(OCC(=O)OC)c1)C2=O returned Pf apPOL inh -10 and mHTT CaM bind 14.
Screening CCc1ccccc1NC(=O)c1cc(I)ccc1Cl returned Pf apPOL inh 0 and mHTT CaM bind -17.
For CCN(CC)c1ccc(/C=C2/C(=O)N(c3ccc(C)cc3)N=C2C)cc1 the results were Pf apPOL inh -1 and mHTT CaM bind 29.
Screening O=C(O)c1ccc(Nc2cc(N3CCOCC3)c3noc4c3c2C(=O)c2ccccc2-4)cc1 returned Pf apPOL inh -3 and mHTT CaM bind 55*.
O=C(NCCn1cc(SCC(=O)N2CCc3ccccc32)c2ccccc21)c1cccs1 was read as Pf apPOL inh 5 and mHTT CaM bind 13.
`CC(C)(C)c1cc(C(c2ccccn2)N2CCCCC2)cc(C(C)(C)C)c1O` (stereo unspecified) gave Pf apPOL inh -5 and mHTT CaM bind 77*.
For COc1ccc(C)cc1NC(=O)C1CCCN(c2cnn(C)c(=O)c2)C1 (stereo unspecified) the results were Pf apPOL inh -8 and mHTT CaM bind 53*.
For COc1ccc(NC(=O)Cc2ccccc2[N+](=O)[O-])cc1OC the results were Pf apPOL inh 2 and mHTT CaM bind 2.
For Cn1c(SCC(=O)c2ccc(F)cc2)nnc1-c1ccccc1 the results were Pf apPOL inh -5 and mHTT CaM bind -1.
Screening CC(=O)Nc1nonc1N1C(=N)S/C(=C\c2ccc(-c3cccc(C(F)(F)F)c3)o2)C1=O returned Pf apPOL inh -13 and mHTT CaM bind 56*.
Screening Cc1ccc2c(c1)N(Cc1cccc(C(=O)NCc3ccncc3)c1)C(=O)CO2 returned Pf apPOL inh 0 and mHTT CaM bind 20.
`O=C1CNC(=S)N1CCc1c[nH]c2ccccc12` gave Pf apPOL inh 12.
Nc1nc2ncc([C@H](O)[C@H](O)CO)nc2c(=O)[nH]1 was read as mHTT CaM bind 6.
O=C1Nc2ccccc2Oc2cc([N+](=O)[O-])cc(Oc3ccc(Cl)cc3)c21 was read as Pf apPOL inh -2 and mHTT CaM bind 51*.
Screening CCN(CC)CCNC(=O)C1CCN(c2nccc(C)n2)CC1 returned Pf apPOL inh 9 and mHTT CaM bind -8.
Screening CCS(=O)(=O)N1CCN(c2ccc([N+](=O)[O-])c(NC3CC3)c2)CC1 returned Pf apPOL inh -8 and mHTT CaM bind 0.
`COCCn1cc2c3c(cccc31)CN(C(=O)Nc1ccccc1Br)CC2` gave Pf apPOL inh -3 and mHTT CaM bind 23.
For COc1ccccc1NC(=O)C1CCCN(c2cnn(C)c(=O)c2)C1 (stereo unspecified) the results were Pf apPOL inh 0 and mHTT CaM bind 2.
For Cc1ccc(N2CCN(C(=O)c3cccc(F)c3)C(C)C2=O)c(C)c1 (stereo unspecified) the results were Pf apPOL inh 0 and mHTT CaM bind -5.
`CCOc1ccccc1NC(=O)c1c(NCc2ccncc2)sc2c1CCCC2` gave Pf apPOL inh -15 and mHTT CaM bind 53*.
`Cc1cccc(N=c2scc(-c3ccc(F)cc3)n2CCO)c1` gave Pf apPOL inh -2 and mHTT CaM bind 65*.
`O=C(Nc1ccc(-c2nc3ccccc3s2)cc1)c1ncn[nH]1` gave Pf apPOL inh -6 and mHTT CaM bind 54*.
O=S1(=O)N=C(N/N=C/c2cc(Cl)ccc2O)c2ccccc21 was read as mHTT CaM bind active.
`O=C1C(=O)N(CCCN2CCOCC2)C(c2ccncc2)C1=C(O)c1ccccc1` (stereo unspecified) gave Pf apPOL inh -3 and mHTT CaM bind 2.
For O=S(=O)(Nc1cccc2cccnc12)c1cc(Cl)c(Cl)cc1Cl the results were Pf apPOL inh -75.
`CN1CCC2(CC1)N=C(c1cc(Cl)ccc1O)CC(c1ccccc1O)N2` (stereo unspecified) gave Pf apPOL inh -3 and mHTT CaM bind 45.
For O=C(CSc1ccc(NC(=O)c2ccccc2F)nn1)NCc1ccc2c(c1)OCO2 the results were Pf apPOL inh -4 and mHTT CaM bind -2.
For O=C(NCC(O)(c1ccccc1)C(F)(F)F)c1ccsc1 (stereo unspecified) the results were Pf apPOL inh -9 and mHTT CaM bind -18.
Cc1ccc(C(c2ccc(C)o2)c2cc3c(cc2[N+](=O)[O-])OCO3)o1 was read as Pf apPOL inh 7 and mHTT CaM bind 72*.
C(=C\c1ccccc1)/C1=Nc2ccccc2NC(c2ccccc2)C1 (stereo unspecified) was read as Pf apPOL inh -5 and mHTT CaM bind 81*.
Screening N#Cc1ccc(-c2ccco2)[nH]c1=O returned Pf apPOL inh 33.
Screening CCOC(CNC(=O)c1ccc(CNS(=O)(=O)c2ccc(C)cc2)cc1)OCC returned Pf apPOL inh -4 and mHTT CaM bind 3.
`COc1ccc(-c2coc3cc(OCc4cccc(Cl)c4)ccc3c2=O)cc1OC` gave Pf apPOL inh -6 and mHTT CaM bind -2.
`Cc1c(O)ccc2c(CN3CCC(C)CC3)cc(=O)oc12` gave Pf apPOL inh -6 and mHTT CaM bind -2.
`COc1cccc(NC(=O)N2CC3CCCN3c3ccccc32)c1` (stereo unspecified) gave Pf apPOL inh -3 and mHTT CaM bind 73*.
O=C(Cn1nc(N2CCCC2)c2ccccc2c1=O)Nc1cccc(Cl)c1 was read as Pf apPOL inh -1 and mHTT CaM bind -5.
O=C(CC1CCCC1)N1CCC(O)(c2ccccc2)C(N2CCCC2)C1 (stereo unspecified) was read as Pf apPOL inh 1 and mHTT CaM bind 77*.
Screening CCN1C=C(Cc2cccs2)C2=C(C1)C(c1cccs1)C(C#N)=C(N)O2 (stereo unspecified) returned Pf apPOL inh 2 and mHTT CaM bind 72*.
`CC1=NOC(=O)/C1=C/c1ccc(OCc2ccc(F)cc2)c(Cl)c1` gave Pf apPOL inh -4 and mHTT CaM bind -6.
`O=C(O)CCC(=O)NC(CO)C(O)c1ccc([N+](=O)[O-])cc1` (stereo unspecified) gave Pf apPOL inh -3 and mHTT CaM bind -2.
`Fc1ccc(Nc2nc(-c3ccccc3)cs2)cc1` gave Pf apPOL inh 1 and mHTT CaM bind 30.
`COCc1nn(CC2CC2)c2c1CN(C(=O)c1ccc(OC)nc1)CC2` gave Pf apPOL inh -4 and mHTT CaM bind -3.

Compound activity deposited in PubChem BioAssay by University of Kansas High Throughput Screening Laboratory.
